This is part of a sample that, as a whole, favours compounds with a hit. Of some 83,000 tested, about 20% had one in any assay.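 In brief: 96-well plates, 48 h treatment, single concentration, percent growth endpoint.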 Unmarked numbers belong to inactive results. Calls of active or inactive are those of the source. Rule for the calls: active = growth percent below 10; inactive = the rest.
Tests used:
Assay in all cases: NCI-60 one-dose screen, 48 h (100 = growth as untreated, 0 = no growth, -100 = all killed)
Settings in all cases: 10 µM
NCI-H23 lung = test system: NCI-H23 lung
NCI-H226 lung = test system: NCI-H226 lung
HOP-62 NSCLC = test system: HOP-62 NSCLC
NCI-H460 lung = test system: NCI-H460 lung
HOP-92 NSCLC = test system: HOP-92 NSCLC
NCI-H522 lung = test system: NCI-H522 lung
A549/ATCC NSCLC = test system: A549/ATCC NSCLC
786-0 renal = test system: 786-0 renal
COLO 205 colon = test system: COLO 205 colon
DU-145 prostate = test system: DU-145 prostate
K-562 leukemia = test system: K-562 leukemia
MALME-3M melanoma = test system: MALME-3M melanoma
MDA-MB-231 breast = test system: MDA-MB-231 breast
SF-268 CNS = test system: SF-268 CNS
SF-295 CNS = test system: SF-295 CNS
SF-539 CNS = test system: SF-539 CNS
UACC-257 melanoma = test system: UACC-257 melanoma
M14 melanoma = test system: M14 melanoma
RXF 393 renal = test system: RXF 393 renal
NCI-H322M lung = test system: NCI-H322M lung

Structure (SMILES) | growth (NCI-H23 lung) | growth (NCI-H226 lung) | growth (HOP-62 NSCLC) | growth (NCI-H460 lung) | growth (HOP-92 NSCLC) | growth (NCI-H522 lung) | growth (A549/ATCC NSCLC) | growth (786-0 renal) | growth (COLO 205 colon) | growth (DU-145 prostate) | growth (K-562 leukemia) | growth (MALME-3M melanoma) | growth (MDA-MB-231 breast) | growth (SF-268 CNS) | growth (SF-295 CNS) | growth (SF-539 CNS) | growth (UACC-257 melanoma) | growth (M14 melanoma) | growth (RXF 393 renal) | growth (NCI-H322M lung) [%]
COc1cnc2c(c1)C(=O)c1c-2n(CCCNCCO)c(=O)c2cc(OC)c(OC)cc12 | 3.38% (active) | 15.4% | 12.1% | 10.2% | 54.4% | 15.1% | 43% | -11.9% (active) | 15.4% | 15.6% | 26.8% | 49% | 19.2% | 44% | 6.94% (active) | -52.7% (active) | 68.3% | 23.1% |  | 
CCCCSc1nc(Nc2ccc(/C(C)=N/NC(N)=S)cc2)c(C#N)c(-c2ccc(OC)cc2)n1 | 31.4% | -6.28% (active) | 54.4% | 46.5% | -4.59% (active) | 85.7% | 47.4% | -71.5% (active) | 125% | 61.5% | 78.2% | -39.6% (active) | -11.4% (active) | 56.6% | 69.7% | -55.4% (active) | 74.9% | 39.3% |  | 
Cc1ccc2nc(COc3ccc(C(=O)NNC(=S)NCCc4ccccc4)cc3)[nH]c2c1 | 17.2% | 47.2% | 42.4% | 60.4% | 9.55% (active) | 55% | 104% | 61% | 144% | 98.9% | 85.7% | 64.8% | 29.6% | 33.6% | 79.3% | -1.98% (active) | 103% | 106% |  | 
CCN1CCN(c2ccc(NC(=O)Nc3ccc4c(c3F)CCN4c3ccnc(C(=O)NC)c3)cc2C(F)(F)F)CC1 | -79.4% (active) | 95% |  | -87.6% (active) | 82.3% | 110% | -81.4% (active) | -95.9% (active) | 120% | -91.2% (active) |  | -94.3% (active) | -88.9% (active) | -64.2% (active) | -74.1% (active) | -100% (active) | 99.3% | -92.6% (active) | -93% (active) | 
Cc1ccc2nc(-c3ccc(-c4nnc(SCC(=O)Nc5ccc(Br)cc5)o4)cc3)[nH]c2c1 | 50.3% | 62.1% | 72.9% | 14.4% | 91.9% | 62.6% | 89.5% | 84.6% | 87.3% | 82.9% | 7.89% (active) | 87.1% | 77.9% | 80.6% | 63.8% | 68.3% | 96.5% | 66.6% |  | 
Cc1ccc(-c2nc(Nc3ccc(C)c(S(N)(=O)=O)c3)c3ccccc3n2)cc1 | 79% | 84.1% | 96.3% | 11.9% | 104% | 112% | 43.4% | 33.7% | 90.5% | 35% | 5.02% (active) | 92.4% | 96.5% | 96.1% | 85.2% | -31.3% (active) | 104% | 63.2% |  | 
CO[C@@H]1CSS[C@H]1Cn1nc(-c2ccc(Oc3ccccc3)cc2)c2c(N)ncnc21 | 63.5% | 24.7% | 111% | 77.4% | 57.9% | 17.3% | 45.7% | 55.3% | 61.8% | 73.5% | 8.2% (active) | 63.4% | 72.6% | 70% | 43.1% | 50% | 40.8% | -64.2% (active) | 35.5% | 
CCCn1c(=O)c2[nH]c(-c3ccc(OCc4nc5ccc(C)cc5[nH]4)cc3)nc2n(CCC)c1=O | 25.3% | -55% (active) | -17.3% (active) | 13% | -43.2% (active) | 36.7% | 62.7% | -75.2% (active) | 91.3% | 61.8% | 28.3% | -69% (active) | -50.7% (active) | 66.4% | 12.6% | -84.2% (active) | 65.5% | 59.7% |  | 
NC(=Nc1ccc(OCCCCCCCCn2ccnn2)cc1)c1ccccc1 | 20.1% |  | 18.2% |  | 74.2% |  | 24.4% | 45.7% |  | 26.7% |  | 45.1% | 13.8% | 72.4% | 10.1% |  | 50.8% | 18.4% |  | 60.3
O=C(Cc1ccc2c(c1)CN(C1CCC(=O)NC1=O)C2=O)NCc1cccc2ccccc12 (centres undefined) | 12.7% | 1.96% (active) |  | 45.7% | -28.3% (active) | -21.4% (active) | 7.72% (active) | -23.6% (active) | -35.7% (active) | -7% (active) | 8.3% (active) | -72.2% (active) | -47.5% (active) | -8.53% (active) | -8.76% (active) | -23.3% (active) | 32.5% | -70.8% (active) |  | 
O=C(Nc1cccc([N+](=O)[O-])c1)Nc1cccc([N+](=O)[O-])c1 | 65.5% | 74.4% | 92.7% | 70.5% | 80.4% | 64.8% | 82.2% | 74% | 121% | 82% | 57.6% | 98.6% | 87.5% | 79.9% | 76.3% | 93% | 93.2% | 87.2% |  | 
Cn1cc(-c2cc(N)n3nc(-c4c[nH]c5ccc(Br)cc45)cc3n2)c2cccnc21 | -84% (active) | -71.2% (active) | -89.6% (active) | -35.7% (active) | -67.7% (active) |  | -80% (active) | -80.2% (active) | -85.8% (active) | -92.5% (active) | -3.96% (active) | -92.4% (active) | -85.6% (active) | -45.7% (active) | -91.9% (active) | -97.7% (active) | -84.3% (active) | -85.8% (active) | -85.2% (active) | 
COc1cc(/C=C/C(=O)c2ccc(S(=O)(=O)NCCNc3nc(Nc4ccc(F)cc4)nc(N(C)C)n3)cc2)cc(OC)c1OC | 13.7% | -21.6% (active) | 30.2% | 15.8% | 60.4% | 68% | 18.4% | -64.2% (active) | -50.8% (active) | 5.6% (active) | 4.79% (active) | 53.7% | -44.8% (active) | 11.1% | 13.5% | -94.9% (active) | 71.6% | 5.45% (active) |  | 
COc1cc(C2CC(c3ccc(C)cc3)=Nc3c(N)nc(N)nc3N2)ccc1Oc1nc(Nc2ccc(F)cc2)nc(N(C)C)n1 (centres undefined) | 73% | 61.4% | 93.9% | 37.7% | 9.32% (active) | 87.3% | 88.1% | 50.4% | 48.1% | 53.7% | 19.8% | 64.8% | 38.7% | 54.7% | 68.8% | 72.9% | 76.7% | 67.5% |  | 
O=C(Cn1nc(-c2ccccc2)ccc1=O)NNC(=S)NC1CCCCC1 | 105% | 105% | 104% | 136% | 116% | 104% | 114% | 105% | 135% | 117% | 90.4% | 105% | 109% | 113% | 101% | 97.3% | 111% | 122% |  | 
OCCCNc1oc(-c2ccccc2)nc1[P+](c1ccccc1)(c1ccccc1)c1ccccc1 | -1.07% (active) | -5.46% (active) | 17.9% | 3.97% (active) | -24.1% (active) |  | 29.6% | 11.2% | -52.3% (active) | 8.36% (active) | 11.1% | -26% (active) | -8.13% (active) | 6.17% (active) | 2.62% (active) | 4.68% (active) | -10.3% (active) | 10.1% |  | 
COc1cccc(-c2ccc(/C=N/NC(=O)c3[nH]c4ccc(Br)cc4c3-c3ccccc3)o2)c1 | 22.4% | 31.4% | 12.8% | 4.13% (active) | 54.4% | -42.8% (active) | 19.6% | 9.39% (active) | -40.6% (active) | 25.9% | 3.8% (active) | 47.5% | 23.6% | 33.5% | -14.6% (active) | -67.7% (active) | 36.9% | 16.7% | 26.1% | 
O=C(CSc1nnc(-c2ccc3nc(-c4ccc(Cl)cc4)[nH]c3c2)o1)Nc1ccc(Cl)cc1 | -73.9% (active) | -68.8% (active) | -56.4% (active) | -51.3% (active) | -6.37% (active) | -45.1% (active) | -58.4% (active) | -76.8% (active) | 7.13% (active) | 2.3% (active) | 5.7% (active) | -78.6% (active) | -87.1% (active) | -6.48% (active) | -99.4% (active) | -100% (active) | -32.6% (active) | -50.6% (active) |  | 
COc1cccc(C(N)=Nc2ccc(OCCCCCCn3cncn3)cc2)c1 | 21.1% |  | 20.7% |  | 79.3% | -2.45% (active) | 26.5% | 40.9% |  | 33% |  | 43.4% | 13.6% | 68.9% |  | -31.3% (active) | 56% | 9.26% (active) |  | 60.5
COc1cc(/C=C/C(=O)c2ccc(NC(=O)CSc3nnc(-c4c[nH]c5ccccc45)n3-c3ccccc3)cc2)cc(OC)c1OC | 47.7% | 69.9% | 101% | 91.2% | 105% | 90.5% | 106% | 96.1% | 102% | 79.6% | 28.6% | 95.2% | 64.2% | 85.4% | 74.3% | 60.8% | 106% | 81.1% |  | 
COc1ccc(-c2ccc(/C=N/NC(=O)c3[nH]c4ccc(Br)cc4c3-c3ccccc3)o2)cc1 | 50% | 44.1% | 47.2% | 16.8% | 85.9% | -44.1% (active) | 42.5% | 34.9% | 63.1% | 75.5% | 10.5% | 47% | 52.6% | 37.9% | 4.48% (active) | -14.1% (active) | 63.2% | 17% | 16.8% | 
